Measured values taken from PubChem BioAssay (Tox21).
Records with an inconclusive call do not appear. Calls of active or inactive are those of the source. Unless noted, calls follow the shape of the full dose curve.

How the values were obtained:
[1] = Nuclear factor erythroid 2-related factor 2/antioxidant responsive element (Nrf2/ARE) small molecule agonists: qHTS cell viability counter screen in human keratinocytes (AID 1919968; active = well fitted curve in the direction sought with a large enough effect in the repeat runs; an effect the other way counts as inactive or inconclusive; also: nearly all actives have a fitted effect of over 55% in size)
Summary of the method: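 Fluorescence read-out from CellTiter-Fluor after 1 h at 37 C. Wells held HaCaT-derived ARE-luciferase reporter cells (1,500/well) treated 23 h with DMSO-dissolved compounds. Run in the same wells as the luciferase agonist read.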

[2] = Nuclear factor erythroid 2-related factor 2/antioxidant responsive element (Nrf2/ARE) small molecule agonists: luciferase reporter gene qHTS assay in human keratinocytes (AID 1919969); also: nearly all actives have a fitted effect of over 35% in size
[3] = biological target: Gonadotropin-releasing hormone receptor (Homo sapiens) (UniProt P30968); experiment: Human gonadotropin-releasing hormone receptor (GnRHR) small molecule agonists, calcium flux assay in GnRHR-HEK293 cells (AID 1920063); also: nearly all actives have a fitted effect of over 35% in size
Summary of the method: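 Calcium-dye fluorescence, Ex/Em=480/540, recorded every 1 sec over 3 min after compound addition to GnRHR-HEK293 cells. Cells had been seeded 18 hours earlier and dye-loaded for 1 hour at 37 C. Fifteen concentrations, triplicates.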

[4] = biological target: KiSS-1 receptor (Homo sapiens) (UniProt Q969F8); experiment: Human kisspeptin (KISS1R) small molecule agonists, calcium flux assay in KISS1R-HEK293 cells (AID 1920064; active = well fitted curve in the direction sought with a large enough effect in the repeat runs; an effect the other way counts as inactive or inconclusive)
Summary of the method: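 Calcium flux read-out: kinetic fluorescence at Ex/Em=480/540, 1 s intervals over 3 min, after pin-tool compound addition to dye-loaded KISS1R-HEK293 cells. Fifteen concentrations, triplicates.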

[5] = G protein-coupled receptor (GPCR) small molecule agonists, calcium flux assay: HEK293 wild type cell line counter screen (AID 1920065)
Summary of the method: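 Agonist mode; 18 h seeding at 37 C, 1 h dye load at 37 C; compounds pinned from DMSO, ATP as positive control; kinetic fluorescence 480/540 nm, 3 min, 1 s reads; 15 concentrations, triplicate.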

[6] = p53 small molecule agonists, cell-based qHTS assay with human liver microsomes (AID 1963577)
Summary of the method: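 Cells carrying a p53-responsive bla reporter were rested 5 h (37 C, 5% CO2) before compound transfer. Human liver microsomes plus NADPH, 0.5 mg/mL final apiece, supplied metabolism during the 16 h 37 C exposure.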

[7] = p53 small molecule agonists, cell-based qHTS assay with rat liver microsomes (AID 1963578)
Summary of the method: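 Fluorescence from a beta-lactamase reporter under a p53 response element was measured after cells had been incubated 16 h at 37 C with test compound and rat liver microsomes plus NADPH (0.5 mg/mL final each).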

[8] = p53 small molecule agonists, cell-based qHTS assay with human liver microsomes: qHTS cell viability counter screen (AID 1963579); also: nearly all actives have a fitted effect of over 45% in size
Summary of the method: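 Seed p53RE-bla cells at 4,000 per well; incubate 5 h at 37 C; add compound, human liver microsomes and NADPH; incubate 16 h at 37 C; add CellTiter-Glo; after 30 min at room temperature, read luminescence.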

[9] = p53 small molecule agonists, cell-based qHTS assay with rat liver microsomes: qHTS cell viability counter screen (AID 1963580); also: nearly all actives have a fitted effect of over 45% in size
Summary of the method: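 After the beta-lactamase ratio was read, CellTiter-Glo was added to the same wells and luminescence measured at 30 min; cells had been treated 16 h at 37 C with compounds, rat liver microsomes and NADPH (0.5 mg/mL final each).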

[10] = p53 small molecule agonists, cell-based qHTS assay (AID 1963582; active = well fitted activation curve with a large enough effect in the signal ratio in the repeat runs, not every such curve was filed as active; the % refers to the signal ratio)
Summary of the method: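 Fluorescence intensity read-out of a beta-lactamase reporter under a p53 response element. Cells were exposed to DMSO-dissolved compounds for 16 h at 37 C, then developed with FRET substrate for 2 h at RT.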

[11] = biological target: 5-hydroxytryptamine receptor 2A (Homo sapiens) (UniProt P28223); experiment: 5-hydroxytryptamine receptor 2A (HTR2A) small molecule antagonists, cell-based qHTS assay (AID 1963586); also: nearly all actives have a fitted effect of over 45% in size
Summary of the method: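 CHO cells stably expressing human HTR2A were plated for 18 h at 37 C, then loaded with calcium dye for 1 h. Compounds were preincubated 5 min at room temperature before DOI (4 nM solution) was added. Kinetic fluorescence was read for 3 min.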

[12] = biological target: Muscarinic acetylcholine receptor M1 (Homo sapiens) (UniProt P11229); experiment: Cholinergic receptor muscarinic 1 (CHRM1) small molecule antagonists, cell-based qHTS assay (AID 1963588); also: nearly all actives have a fitted effect of over 40% in size
Summary of the method: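 Compounds were tested at 15 concentrations in three independent runs. Dye-loaded CHRM1-CHO cells were exposed 5 min at room temperature before stimulation by acetylcholine added at 50nM. Intracellular calcium was read kinetically on FDSS for 3 min.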

[13] = biological target: Muscarinic acetylcholine receptor M1 (Homo sapiens) (UniProt P11229); experiment: Cholinergic receptor muscarinic 1 (CHRM1) small molecule agonists, cell-based qHTS assay (AID 1963589); also: nearly all actives have a fitted effect of over 35% in size
Summary of the method: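 Calcium flux read-out: kinetic fluorescence at 1 sec intervals after pin-tool compound addition to dye-loaded CHRM1-CHO cells (human M1). Agonist mode; 15 concentrations tested in triplicate independent runs.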

[14] = cAMP Responsive Elements (CRE) small molecule agonists, cell-based qHTS assay (AID 1963590)
Summary of the method: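 Beta-lactamase reporter readout: LiveBLAzer B/G FRET substrate, 2 h at room temperature, added after 3 h compound treatment of CRE-bla HEK 293T cells at 37 C/5% CO2.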

[15] = cAMP Responsive Elements (CRE) small molecule antagonists, cell-based qHTS assay (AID 1963591; active = well fitted inhibition curve with a large enough effect in the signal ratio in the repeat runs, not every such curve was filed as active; the % refers to the signal ratio)
Summary of the method: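 HEK293T CRE-bla; 18 h preincubation; compound pin-transfer; NKH477 0.25 uM final, 3 h, 37 C; LiveBLAzer FRET substrate 2 h RT.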

[16] = biological target: Beta-2 adrenergic receptor (Homo sapiens) (UniProt P07550); experiment: Adrenergic beta2 receptor (ADRB2) small molecule antagonists, cell-based qHTS assay (AID 1963592); also: series mostly up to about 92 µM; nearly all actives have a fitted effect of over 50% in size
Summary of the method: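 Assay format: CHO-ADRB2 cells, 18-20hr seeding at 37C/5% CO2, then compound plus 1nM isoproterenol agonist mix for 0.5hr RT. Homogeneous time-resolved fluorescence cAMP detection after 1hr, expressed as 665/615 nm ratio.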

[17] = biological target: Beta-2 adrenergic receptor (Homo sapiens) (UniProt P07550); experiment: Adrenergic beta2 receptor (ADRB2) small molecule agonists, cell-based qHTS assay (AID 1963593);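 also: CHO cells stably overexpressing human ADRB2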
Summary of the method: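 CHO cells stably over-expressing ADRB2 were plated overnight at 37C, then dosed with compounds plus a stimulation mix containing 100uM IBMX and 25uM Ro-20-1724 for 0.5hr at room temperature. cAMP was measured by HTRF competition, 1hr.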

[18] = biological target: D(2) dopamine receptor (Homo sapiens) (UniProt P14416); experiment: Dopamine D2 receptor (DRD2) small molecule agonists, cell-based qHTS assay (AID 1963594); also: nearly all actives have a fitted effect of over 35% in size
Summary of the method: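 HEK293 cells stably expressing human DRD2, pre-treated with PDE inhibitor Ro20-1724 (0.1 mM final) and compound 10 min at room temperature, then stimulated with NKH477 (200nM […]) for 30 min. cAMP read by HTRF (665/620 nm).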

[19] = biological target: D(2) dopamine receptor (Homo sapiens) (UniProt P14416); experiment: Dopamine D2 receptor (DRD2) small molecule antagonists, cell-based qHTS assay (AID 1963595; active = well fitted inhibition curve with a large enough effect in the signal ratio in the repeat runs, with a control signal flat; the % refers to the signal ratio)
Summary of the method: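 DRD2-HEK293; 0.1 mM Ro20-1724; cpd 10 min RT; NKH477 200 nM + quinpirole 12 nM, 30 min RT; HTRF cAMP (cAMP-d2/anti-cAMP cryptate), 665/620 nm ratio after 1 h.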

[20] = p53 small molecule agonists, cell-based qHTS assay: qHTS cell viability counter screen (AID 1963581); also: nearly all actives have a fitted effect of over 45% in size
Summary of the method: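 Cytotoxicity read-out: ATP-based luminescence (CellTiter-Glo, 30 min RT) measured in the same wells as the p53 reporter assay, HCT-116 p53RE-bla cells, 16 h compound exposure at 37 C.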

Measured: Potency

Sequence of KiSS-1 receptor (Homo sapiens) (Q969F8 whole entry, looked up): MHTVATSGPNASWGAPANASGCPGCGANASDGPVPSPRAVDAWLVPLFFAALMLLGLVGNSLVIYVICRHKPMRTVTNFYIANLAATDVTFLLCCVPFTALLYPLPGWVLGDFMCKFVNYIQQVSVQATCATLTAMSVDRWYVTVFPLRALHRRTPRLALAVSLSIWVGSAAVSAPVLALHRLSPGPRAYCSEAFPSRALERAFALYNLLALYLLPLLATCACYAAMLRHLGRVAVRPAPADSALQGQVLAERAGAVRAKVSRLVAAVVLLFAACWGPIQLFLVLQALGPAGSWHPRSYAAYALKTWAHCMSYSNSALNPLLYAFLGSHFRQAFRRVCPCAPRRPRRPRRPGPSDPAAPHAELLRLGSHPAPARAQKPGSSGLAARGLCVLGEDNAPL
Sequence of Gonadotropin-releasing hormone receptor (Homo sapiens) (P30968 whole entry, looked up): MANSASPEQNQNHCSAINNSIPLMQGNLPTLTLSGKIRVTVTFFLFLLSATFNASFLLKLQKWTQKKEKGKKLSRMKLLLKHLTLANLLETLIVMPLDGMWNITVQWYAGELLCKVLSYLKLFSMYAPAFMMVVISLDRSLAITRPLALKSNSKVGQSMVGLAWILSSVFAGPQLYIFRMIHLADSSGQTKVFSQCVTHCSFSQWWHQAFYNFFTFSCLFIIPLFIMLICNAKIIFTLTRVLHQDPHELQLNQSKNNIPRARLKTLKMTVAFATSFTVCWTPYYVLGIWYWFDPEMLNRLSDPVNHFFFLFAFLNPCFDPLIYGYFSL
Sequence of 5-hydroxytryptamine receptor 2A (Homo sapiens) (P28223 whole entry, looked up): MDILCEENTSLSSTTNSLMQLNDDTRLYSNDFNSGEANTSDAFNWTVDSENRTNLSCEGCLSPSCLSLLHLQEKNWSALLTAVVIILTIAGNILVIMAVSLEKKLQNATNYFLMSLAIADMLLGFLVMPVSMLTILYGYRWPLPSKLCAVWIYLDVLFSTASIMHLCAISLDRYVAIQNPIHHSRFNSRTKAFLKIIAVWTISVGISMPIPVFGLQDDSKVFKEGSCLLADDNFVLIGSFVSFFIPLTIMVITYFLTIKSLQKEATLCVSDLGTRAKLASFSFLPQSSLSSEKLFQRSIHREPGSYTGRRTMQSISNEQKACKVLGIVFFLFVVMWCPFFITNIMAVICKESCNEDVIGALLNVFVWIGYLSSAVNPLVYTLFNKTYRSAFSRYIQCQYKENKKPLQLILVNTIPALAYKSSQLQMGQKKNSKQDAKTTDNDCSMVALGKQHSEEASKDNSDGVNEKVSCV
Sequence of Beta-2 adrenergic receptor (Homo sapiens) (P07550 whole entry, looked up): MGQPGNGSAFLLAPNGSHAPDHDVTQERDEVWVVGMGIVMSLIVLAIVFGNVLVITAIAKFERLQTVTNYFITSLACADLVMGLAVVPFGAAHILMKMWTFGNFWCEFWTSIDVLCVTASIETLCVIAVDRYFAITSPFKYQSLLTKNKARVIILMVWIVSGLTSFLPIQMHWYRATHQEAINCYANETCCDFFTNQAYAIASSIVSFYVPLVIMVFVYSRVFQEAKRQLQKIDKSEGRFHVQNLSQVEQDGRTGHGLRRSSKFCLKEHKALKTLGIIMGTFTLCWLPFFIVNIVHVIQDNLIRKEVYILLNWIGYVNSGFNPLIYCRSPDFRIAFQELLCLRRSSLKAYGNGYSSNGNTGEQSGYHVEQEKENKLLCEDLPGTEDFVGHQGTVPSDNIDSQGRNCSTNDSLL
Sequence of Muscarinic acetylcholine receptor M1 (Homo sapiens) (P11229 whole entry, looked up): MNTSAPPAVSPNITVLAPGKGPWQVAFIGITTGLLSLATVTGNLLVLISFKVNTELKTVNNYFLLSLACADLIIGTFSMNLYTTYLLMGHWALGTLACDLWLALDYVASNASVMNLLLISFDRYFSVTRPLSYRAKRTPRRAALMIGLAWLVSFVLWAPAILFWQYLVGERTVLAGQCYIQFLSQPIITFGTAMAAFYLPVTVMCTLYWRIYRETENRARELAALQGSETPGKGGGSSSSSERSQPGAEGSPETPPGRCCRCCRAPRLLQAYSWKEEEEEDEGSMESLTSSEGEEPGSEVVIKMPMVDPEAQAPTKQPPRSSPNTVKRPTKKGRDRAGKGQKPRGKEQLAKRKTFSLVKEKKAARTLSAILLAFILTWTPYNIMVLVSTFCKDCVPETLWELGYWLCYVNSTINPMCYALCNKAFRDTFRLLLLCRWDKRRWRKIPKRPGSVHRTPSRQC
Sequence of D(2) dopamine receptor (Homo sapiens) (P14416 whole entry, looked up): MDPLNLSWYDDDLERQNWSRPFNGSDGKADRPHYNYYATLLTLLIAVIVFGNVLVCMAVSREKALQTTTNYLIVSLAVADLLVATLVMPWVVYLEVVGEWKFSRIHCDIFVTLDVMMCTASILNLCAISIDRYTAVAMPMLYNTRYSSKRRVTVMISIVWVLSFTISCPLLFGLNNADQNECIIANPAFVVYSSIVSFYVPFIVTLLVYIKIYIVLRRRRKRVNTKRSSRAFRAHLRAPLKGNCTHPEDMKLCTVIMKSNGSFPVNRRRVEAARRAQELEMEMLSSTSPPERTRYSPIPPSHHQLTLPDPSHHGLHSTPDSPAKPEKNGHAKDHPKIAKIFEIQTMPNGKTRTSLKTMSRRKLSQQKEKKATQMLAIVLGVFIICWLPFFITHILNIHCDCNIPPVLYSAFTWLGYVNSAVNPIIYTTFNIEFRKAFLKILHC

Cc1nc(C)c(C)nc1C
not listed: [20]
inactive: all other assays above

CC1(C)O[C@H]2CC(=O)OC[C@]23[C@H]2CC[C@@]4(C)[C@H](c5ccoc5)OC(=O)[C@H]5O[C@]54[C@]2(C)C(=O)C[C@@H]13
not listed: [10] | [13] | [15] | [17]
inactive: all other assays above

C=C(C)C(=O)OCCNC(C)(C)C
not listed: [20]
inactive: all other assays above

C/C=C/c1ccc(OC)c(OC)c1
not listed: [20]
inactive: all other assays above

NC(=O)c1ncn([C@@H]2O[C@H](CO)[C@@H](O)[C@H]2O)c1O
not listed: [10]
inactive: all other assays above

ClC(c1ccccc1)(c1ccccc1)c1ccccc1
not listed: [10] | [17]
inactive: all other assays above

C/C=C/C(=O)C1=C(C)C=CCC1(C)C
not listed: [18] | [20]
inactive: all other assays above

C=CCCC
not listed: [17] | [20]
inactive: all other assays above

CCC(=O)c1ccc(O)cc1
not listed: [10] | [13] | [17]
inactive: all other assays above

CC1=C(CC(=O)O)c2cc(F)ccc2/C1=C\c1ccc(S(C)=O)cc1 (stereo not given)
not listed: [10] | [11] | [12] | [13] | [14] | [15]
inactive: all other assays above

CC[C@@H]1C[C@H](N(Cc2cc(C(F)(F)F)cc(C(F)(F)F)c2)C(C)=O)c2cc(C(F)(F)F)ccc2N1C(=O)OC(C)C
not listed: [17] | [20]
inactive: all other assays above

CC(CCO)CCc1ccccc1 (stereo not given)
not listed: [20]
inactive: all other assays above

C[C@@H]1O[C@@H](OC[C@H]2O[C@@H](Oc3c(-c4ccc(O)c(O)c4)oc4cc(O)cc(O)c4c3=O)[C@H](O)[C@@H](O)[C@@H]2O)[C@H](O)[C@H](O)[C@H]1O
not listed: [17] | [20]
inactive: all other assays above

CC(C)=CCC/C(C)=C/C#N
not listed: [10] | [19]
inactive: all other assays above

CCCOC(C)=O
not listed: [10] | [17]
inactive: all other assays above

CN(CCOc1ccc(CC2SC(=O)NC2=O)cc1)c1ccccn1 (stereo not given)
not listed: [10] | [11] | [12] | [13] | [14] | [15] | [17]
inactive: all other assays above

C#CC(C)(O)CC(C)C (stereo not given)
not listed: [10] | [12] | [18]
inactive: all other assays above

CCCCCCN
not listed: [9]
inactive: all other assays above

CC(=O)OCCc1ccccc1
not listed: [9]
inactive: all other assays above

Oc1cc(O)c2c(c1)O[C@H](c1ccc(O)c(O)c1)[C@H](O)C2
not listed: [9] | [17]
inactive: all other assays above

O=S(=O)(O)c1ccccc1O
not listed: [9] | [19]
inactive: all other assays above

FC(F)(F)c1ccccc1-n1ccnc1
not listed: [20]
inactive: all other assays above

CC(=O)C1(C)CC2=C(CCCC2(C)C)CC1C (stereo not given)
not listed: [9]
inactive: all other assays above

C=CCOC(=O)CCCCCC
not listed: [9]
inactive: all other assays above

CC1=CC(C)C(C=O)CC1 (stereo not given)
not listed: [9]
inactive: all other assays above

CCc1c(C(=O)O)c(=O)cnn1-c1ccc(Cl)cc1
not listed: [9] | [16] | [17] | [19]
inactive: all other assays above

SCCSCCS
not listed: [9]
inactive: all other assays above

C1CCCNCCC1
not listed: [9] | [17]
inactive: all other assays above

CCOC(=O)O[C@]1(C(=O)OCCl)CC[C@H]2[C@@H]3CCC4=CC(=O)C=C[C@]4(C)[C@H]3[C@@H](O)C[C@@]21C
not listed: [9]
inactive: all other assays above
